Measurements published in PubChem BioAssay.
For some assays here: Results with a measured potency or affinity are listed apart. The list shows a part of the results. Calls of active or inactive are those of the source.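 The calls were made as follows, unless noted: active = calcium signal ratio cut to more than 3 SD under the fully stimulated control mean yet still positive, in both repeats and the primary screen; inactive = the rest.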

Assays:
[1] = target: Short transient receptor potential channel 4 (Mus musculus) (UniProt Q9QUQ5); test: mouse TRPC4 membrane potential modulation by TRPC6 hits, confirmation, selectivity assay for TRPC6 inhibitor project, cell-based, second specificity screen, HEK293 TRPC4/mu-opioid (AID 2776;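 active = compounds whose fluorescence signal differed from control wells by over 3 SD, either direction, in both duplicate plates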); settings: HEK293 TRPC4/MOR, membrane potential dye fluorescence; at 10 µM; stronger effect = higher value; channel activated by saturating DAMGO dose
Sequence of Short transient receptor potential channel 4 (Mus musculus) (Q9QUQ5 whole entry, looked up): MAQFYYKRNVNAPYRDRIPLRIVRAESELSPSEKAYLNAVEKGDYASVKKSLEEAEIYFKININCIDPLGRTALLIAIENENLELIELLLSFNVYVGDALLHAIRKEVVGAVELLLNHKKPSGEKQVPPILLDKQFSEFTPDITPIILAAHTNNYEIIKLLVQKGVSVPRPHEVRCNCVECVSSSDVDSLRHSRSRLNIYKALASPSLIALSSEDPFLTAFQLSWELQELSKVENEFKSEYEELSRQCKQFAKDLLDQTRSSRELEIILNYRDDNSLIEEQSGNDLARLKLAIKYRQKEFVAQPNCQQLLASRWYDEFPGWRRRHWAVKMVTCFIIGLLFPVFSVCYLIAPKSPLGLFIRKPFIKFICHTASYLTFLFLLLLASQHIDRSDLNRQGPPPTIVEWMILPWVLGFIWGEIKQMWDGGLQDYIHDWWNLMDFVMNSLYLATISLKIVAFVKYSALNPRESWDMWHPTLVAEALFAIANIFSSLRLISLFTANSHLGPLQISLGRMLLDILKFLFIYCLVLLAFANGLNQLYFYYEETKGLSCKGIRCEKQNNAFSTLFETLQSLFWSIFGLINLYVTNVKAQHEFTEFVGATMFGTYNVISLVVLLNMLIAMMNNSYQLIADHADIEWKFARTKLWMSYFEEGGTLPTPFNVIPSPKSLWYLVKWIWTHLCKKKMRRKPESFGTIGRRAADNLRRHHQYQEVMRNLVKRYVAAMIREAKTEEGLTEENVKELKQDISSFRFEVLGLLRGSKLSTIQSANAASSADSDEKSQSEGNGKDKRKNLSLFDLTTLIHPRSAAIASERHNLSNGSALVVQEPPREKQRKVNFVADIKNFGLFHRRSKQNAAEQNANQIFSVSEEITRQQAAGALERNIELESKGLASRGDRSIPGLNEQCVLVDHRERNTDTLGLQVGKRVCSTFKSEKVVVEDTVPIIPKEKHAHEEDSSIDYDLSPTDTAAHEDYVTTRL

[2] = system: transient receptor potential cation channel C4 (TRPC4), mouse; test: mouse TRPC4 modulation by TRPC6 hits, confirmation, selectivity assay for TRPC6 inhibitor project, cell-based, HEK293 TRPC4/mu-opioid, membrane potential dye (AID 2777;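 active = rise or fall in signal beyond 3 SD of buffer-only wells in both replicate plates, either sign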;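 also: integrated kinetic ratio of fluorescence range over baseline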); settings: membrane potential fluorescence, at 10 µM
[3] = nonspecific membrane potential effects, parental HEK293, confirmation, counter-screen for TRPC6 inhibitor project, cell-based, second counter screen (AID 2779;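 active = membrane potential signal moving either way by over 3 SD of the maximum-effect control, in both duplicate plates, meaning non-specific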); settings: parental HEK293 membrane potential dye fluorescence; at 10 µM; maximal acetylcholine challenge after compound addition
[4] = membrane potential modulation in parental HEK293, confirmation, counter-screen for TRPC6 inhibitor project, cell-based (AID 2780;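 active = membrane potential signal shifting up or down by more than 3 SD of buffer-only wells, on both duplicate plates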;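 also: plate controls were buffer EC0 wells for no effect and acetylcholine ECmax wells for full effect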); settings: parental HEK293 membrane potential dye fluorescence; at 10 µM
[5] = target: Short transient receptor potential channel 6 (Mus musculus) (UniProt Q61143); test: mouse TRPC6 channel inhibitors, confirmation, HEK293 cells, membrane potential dye, duplicate (AID 488960;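 active = fluorescence ratio falls more than 5 SD below the full-stimulation control mean, in both duplicate runs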;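 also: integrated fluorescence ratio of peak minus minimum over baseline after agonist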); settings: ACh-evoked depolarization, at 10 µM; stronger effect = higher value
Sequence of Short transient receptor potential channel 6 (Mus musculus) (Q61143 whole entry, looked up): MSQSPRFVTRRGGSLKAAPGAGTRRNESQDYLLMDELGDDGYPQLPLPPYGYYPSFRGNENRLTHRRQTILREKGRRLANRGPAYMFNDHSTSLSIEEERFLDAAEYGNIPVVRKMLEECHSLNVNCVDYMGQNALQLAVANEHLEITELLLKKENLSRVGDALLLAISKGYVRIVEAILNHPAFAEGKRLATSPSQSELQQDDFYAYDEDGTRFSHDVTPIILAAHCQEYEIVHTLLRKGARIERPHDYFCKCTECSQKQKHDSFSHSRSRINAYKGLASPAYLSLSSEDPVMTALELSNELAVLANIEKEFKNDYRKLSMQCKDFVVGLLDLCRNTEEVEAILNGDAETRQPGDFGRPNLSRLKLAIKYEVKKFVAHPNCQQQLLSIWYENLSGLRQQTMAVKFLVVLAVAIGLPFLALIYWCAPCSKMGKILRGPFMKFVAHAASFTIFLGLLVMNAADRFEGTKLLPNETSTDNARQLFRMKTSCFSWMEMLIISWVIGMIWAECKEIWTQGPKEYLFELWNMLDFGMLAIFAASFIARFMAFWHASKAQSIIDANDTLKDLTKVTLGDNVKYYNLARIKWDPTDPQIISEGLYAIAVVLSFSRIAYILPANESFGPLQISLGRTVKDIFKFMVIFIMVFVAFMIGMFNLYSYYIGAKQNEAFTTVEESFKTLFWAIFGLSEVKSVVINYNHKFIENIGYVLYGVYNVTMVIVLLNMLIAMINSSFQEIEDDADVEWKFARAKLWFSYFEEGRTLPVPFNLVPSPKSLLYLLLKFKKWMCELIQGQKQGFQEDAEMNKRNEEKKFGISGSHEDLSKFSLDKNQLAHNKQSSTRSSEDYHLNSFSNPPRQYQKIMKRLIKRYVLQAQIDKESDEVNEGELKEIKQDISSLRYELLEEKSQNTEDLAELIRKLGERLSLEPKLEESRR

[6] = target: Short transient receptor potential channel 6 (Mus musculus) (UniProt Q61143); test: mouse TRPC6 channel activators, confirmation, HEK293 cells, membrane potential dye, duplicate (AID 488961;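 active = ratio signal rise beyond 5 SD above unstimulated control wells' mean, seen in both duplicate runs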); settings: HEK293-TRPC6 membrane potential dye fluorescence, FDSS; at 10 µM
[7] = system: TRPC4 beta (transient receptor potential cation channel C4), mouse; test: activators of mouse TRPC4 channel, confirmation, cell-based, Fluo4 calcium, HEK293 TRPC4beta/mu-opioid, duplicates, 10 µM (AID 2426;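 active = fluorescence ratio normalized to control raised more than 50% in primary screen plus both repeat runs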;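 also: percent rise of integrated ratio over buffer wells lacking compound which define 0%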); settings: Fluo4 calcium fluorescence, at 10 µM; stronger effect = higher value
[8] = system: transient receptor potential cation channel C4 beta (TRPC4), mouse; test: activators of mouse TRPC4 channel, confirmation, cell-based, second round, Fluo4, HEK293 TRPC4beta/mu-opioid, 1 µM (AID 2461;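 active = primary screen active and over 50% activation in each of two duplicate runs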;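 as to activation: 0% = wells without test compound as baseline of integrated fluorescence ratio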); settings: Fluo4 calcium fluorescence, at 1 µM; stronger effect = higher value
[9] = system: TRPC4 (transient receptor potential cation channel C4 beta), mouse; test: positive allosteric modulators of mouse TRPC4, confirmation, cell-based, second round, Fluo-4, HEK293 TRPC4beta/mu-opioid, 1 µM (AID 2554;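 active = primary screen hit whose fluorescence ratio, in both repeats, exceeds the weak agonist control mean by 3 SD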); settings: DAMGO EC20, Fluo-4 calcium flux, at 1 µM; stronger effect = higher value
[10] = system: TRPC4 beta (transient receptor potential cation channel C4), mouse; test: positive allosteric modulators of mouse TRPC4, confirmation, cell-based, Fluo-4, HEK293 TRPC4beta/mu-opioid (AID 2555;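 active = primary screen hit whose calcium fluorescence ratio, in both repeats, exceeds the weak agonist control mean by 3 SD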); settings: DAMGO EC20, Fluo-4 calcium flux, at 10 µM; stronger effect = higher value
[11] = target: Short transient receptor potential channel 4 (Mus musculus) (UniProt Q9QUQ5); test: inhibitors of mouse TRPC4 channel, confirmation, cell-based, Fluo4, HEK293 TRPC4beta/mu-opioid (AID 2636;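 active = calcium signal cut by more than 3 SD below the full-agonist control yet still positive, in both repeats and the earlier primary screen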); settings: DAMGO, Fluo4 calcium flux, at 10 µM; stronger effect = higher value
[12] = target: Short transient receptor potential channel 4 (Mus musculus) (UniProt Q9QUQ5); test: inhibitors of mouse TRPC4 channel, confirmation, cell-based, second round, Fluo4, HEK293 TRPC4beta/mu-opioid, 1 µM (AID 2637); settings: Fluo4 calcium flux, DAMGO, at 1 µM; stronger effect = higher value
[13] = target: Short transient receptor potential channel 4 (Mus musculus) (UniProt Q9QUQ5); test: TRPC4 positive allosteric modulators, dose response, cell-based, HEK293 TRPC4/mu-opioid, Fluo-4 calcium, EC20 DAMGO (AID 434941;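 active = earlier screen potentiator hit that boosts the TRPC4 ion channel at some dose, with a dose response; inactive = no potentiation, no dose response, or not a prior hit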;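 also: calcium entry triggered by an EC20 dose of DAMGO at the co-expressed mu-opioid receptor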); settings: HEK293 TRPC4/mu-opioid cells, Fluo-4 calcium fluorescence; series mostly up to 20 µM
[14] = target: Short transient receptor potential channel 4 (Mus musculus) (UniProt Q9QUQ5); test: mouse TRPC4 channel inhibitors, dose response, cell-based, HEK293 TRPC4/mu-opioid, Fluo-4 calcium (AID 434942;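 active = primary screen inhibitor hit that blocks the TRPC4 channel at some tested dose, yielding a dose curve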); settings: HEK293 TRPC4/mu-opioid cells, DAMGO-evoked Fluo-4 calcium ratio; series mostly up to 20 µM
[15] = target: Short transient receptor potential channel 6 (Mus musculus) (UniProt Q61143); test: inhibition of mouse TRPC6 channel, confirmation, selectivity assay for TRPC4 inhibitor project, cell-based, HEK293, membrane potential dye, duplicate (AID 434948;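 active = active in primary screen and both duplicates, each dropping signal beyond three positive-control SD with fluorescence still positive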); settings: HEK293 TRPC6, membrane potential dye fluorescence, at 10 µM; inhibition: stronger effect = higher value, stimulated with maximal-effect acetylcholine unless noted; outcome: stimulated with maximal-effect acetylcholine unless noted
[16] = target: Short transient receptor potential channel 6 (Mus musculus) (UniProt Q61143); test: activation of mouse TRPC6 channel, confirmation, selectivity assay for TRPC4 activator project, cell-based, HEK293, membrane potential dye, duplicate (AID 434950;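 active = membrane potential signal rise above negative control mean plus 3 SD in both duplicates, also active in the earlier TRPC4 screen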;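 also: 0% = buffer only wells and 100% = acetylcholine maximal-effect wells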); settings: HEK293 TRPC6, membrane potential fluorescence, at 10 µM; stronger effect = higher value
[17] = target: Short transient receptor potential channel 6 (Mus musculus) (UniProt Q61143); test: TRPC6 potentiation by TRPC4 potentiator hits, confirmation, selectivity assay for TRPC4 potentiator project, HEK293 cells, membrane potential dye, duplicate (AID 434952;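 active = compound raising the membrane signal above positive-control mean plus 3 SD in both repeats, and a primary screen hit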); settings: HEK293 TRPC6, membrane potential dye fluorescence, at 10 µM; maximal acetylcholine added after compound unless noted
[18] = target: Short transient receptor potential channel 4 (Mus musculus) (UniProt Q9QUQ5); test: calcium flux activators in TRPC4/5HT1a cells, counter-screen for TRPC4 activator project, cell-based, second counter screen, HEK293 TRPC4/5HT1a, Fluo-4 (AID 434977;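 active = calcium signal rise above buffer-control mean plus 5 SD in both duplicates, and also a hit in the primary screen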;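 as to activation: plate controls were assay buffer for no effect and maximal serotonin response for full effect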); settings: Fluo-4 calcium flux, at 10 µM; stronger effect = higher value
[19] = calcium flux inhibitors in TRPC4/5HT1a cells, confirmation, counter-screen for TRPC4 inhibitor project, cell-based, second counter screen, HEK293 TRPC4/5HT1a, Fluo-4 (AID 434978;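 active = primary screen active whose calcium signal fell more than 3 SD beyond the full-serotonin control mean in both duplicate plates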;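 also: serotonin given first at submaximal then at maximal dose after compound preincubation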); settings: Fluo-4 calcium flux, at 10 µM; inhibition: stronger effect = higher value, serotonin added to trigger calcium flux unless noted; outcome: serotonin added to trigger calcium flux unless noted
[20] = system: TRPC4 (mouse), co-expressed with 5HT1a in HEK293; test: calcium flux potentiators in TRPC4/5HT1a cells, confirmation, counter-screen for TRPC4 potentiator project, cell-based, second counter screen, HEK293 TRPC4/5HT1a, Fluo-4 (AID 434979;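 active = signal rise over 3 SD above mean of control wells given weak agonist, in both repeats and first screen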); settings: Fluo-4 calcium flux, at 10 µM; outcome: serotonin added at its EC20 dose unless noted; potentiation: stronger effect = higher value, serotonin added at its EC20 dose unless noted
[21] = calcium flux activation in mu-opioid HEK293 cells, confirmation, counter-screen for TRPC4 activator project, cell-based, HEK293 mu-opioid receptor line (AID 449723;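 active = hit in primary screen, with calcium signal over 5 SD above buffer well mean in both duplicates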;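 also: counter screen cells carry the mu-opioid receptor alone and lack TRPC4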); settings: Fluo-4 calcium fluorescence, at 10 µM; stronger effect = higher value
[22] = calcium flux enhancement in mu-opioid HEK293 cells, confirmation, counter-screen for TRPC4 allosteric potentiator project, cell-based, HEK293 mu-opioid receptor line (AID 449724;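 active = calcium signal rise more than 3 SD above the low-dose agonist control mean, in both duplicate plates and the primary screen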); settings: Fluo-4 calcium flux, at 10 µM; compound added before EC20 DAMGO stimulus unless noted
[23] = thallium flux activation in parental CHO cells, counter-screen for KCNQ1 potentiator project (AID 493006;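 active = duplicate-averaged activation above buffer control mean plus 5 SD of those controls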;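 as to activation: fluorescence ratio of max minus min over baseline after K+ and Tl+ depolarization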); settings: parental CHO-K1 cells, FluxOR thallium flux, at 10 µM; stronger effect = higher value
[24] = target: Potassium voltage-gated channel subfamily KQT member 1 (Homo sapiens) (UniProt P51787); test: KCNQ1 potassium channel potentiators, confirmation, FluxOR thallium flux, CHO cells, duplicates (AID 493007;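 active = potentiation averaged over duplicate wells exceeding buffer-only control mean by more than 3 SD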;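 as to outcome: cells depolarized by a potassium plus thallium sulfate stimulus after compound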;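 as to potentiation: 0% = buffer-only wells and 100% = R-L3 activator control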); settings: KCNQ1 cell line, FluxOR thallium flux fluorescence, at 10 µM; stronger effect = higher value, % of reference activator effect, buffer zero
Sequence of Potassium voltage-gated channel subfamily KQT member 1 (Homo sapiens) (P51787 whole entry, looked up): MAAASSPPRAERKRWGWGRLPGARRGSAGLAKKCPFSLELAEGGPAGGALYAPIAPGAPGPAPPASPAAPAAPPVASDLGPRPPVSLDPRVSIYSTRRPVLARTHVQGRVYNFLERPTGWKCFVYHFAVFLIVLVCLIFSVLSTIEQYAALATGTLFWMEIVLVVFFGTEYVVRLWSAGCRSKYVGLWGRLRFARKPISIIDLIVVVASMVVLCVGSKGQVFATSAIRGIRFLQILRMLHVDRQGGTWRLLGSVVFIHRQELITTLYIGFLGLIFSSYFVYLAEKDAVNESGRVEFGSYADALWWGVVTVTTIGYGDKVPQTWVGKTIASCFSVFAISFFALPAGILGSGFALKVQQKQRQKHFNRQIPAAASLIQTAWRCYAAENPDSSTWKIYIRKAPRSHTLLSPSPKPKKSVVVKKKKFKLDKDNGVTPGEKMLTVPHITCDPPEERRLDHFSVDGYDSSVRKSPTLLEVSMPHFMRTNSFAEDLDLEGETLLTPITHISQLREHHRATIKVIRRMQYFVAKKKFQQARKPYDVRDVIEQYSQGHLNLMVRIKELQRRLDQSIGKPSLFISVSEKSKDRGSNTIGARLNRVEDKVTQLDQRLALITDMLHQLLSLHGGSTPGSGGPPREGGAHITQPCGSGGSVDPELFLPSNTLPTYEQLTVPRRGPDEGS

[25] = target: Potassium voltage-gated channel subfamily KQT member 2 (Rattus norvegicus) (UniProt O88943); test: rat KCNQ2 channel potentiation, selectivity assay for KCNQ1 potentiator project, KCNQ2-CHO-K1 cells (AID 493009;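 active = mean duplicate potentiation above the buffer control mean plus 5 SD of buffer wells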;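 also: assay conditions were tuned for KCNQ1 rather than KCNQ2 modulators; signal is max minus min fluorescence divided by baseline after thallium stimulus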); settings: FluxOR thallium flux fluorescence, at 10 µM; stronger effect = higher value, scaled: buffer 0, activator control 100
Sequence of Potassium voltage-gated channel subfamily KQT member 2 (Rattus norvegicus) (O88943 whole entry, looked up): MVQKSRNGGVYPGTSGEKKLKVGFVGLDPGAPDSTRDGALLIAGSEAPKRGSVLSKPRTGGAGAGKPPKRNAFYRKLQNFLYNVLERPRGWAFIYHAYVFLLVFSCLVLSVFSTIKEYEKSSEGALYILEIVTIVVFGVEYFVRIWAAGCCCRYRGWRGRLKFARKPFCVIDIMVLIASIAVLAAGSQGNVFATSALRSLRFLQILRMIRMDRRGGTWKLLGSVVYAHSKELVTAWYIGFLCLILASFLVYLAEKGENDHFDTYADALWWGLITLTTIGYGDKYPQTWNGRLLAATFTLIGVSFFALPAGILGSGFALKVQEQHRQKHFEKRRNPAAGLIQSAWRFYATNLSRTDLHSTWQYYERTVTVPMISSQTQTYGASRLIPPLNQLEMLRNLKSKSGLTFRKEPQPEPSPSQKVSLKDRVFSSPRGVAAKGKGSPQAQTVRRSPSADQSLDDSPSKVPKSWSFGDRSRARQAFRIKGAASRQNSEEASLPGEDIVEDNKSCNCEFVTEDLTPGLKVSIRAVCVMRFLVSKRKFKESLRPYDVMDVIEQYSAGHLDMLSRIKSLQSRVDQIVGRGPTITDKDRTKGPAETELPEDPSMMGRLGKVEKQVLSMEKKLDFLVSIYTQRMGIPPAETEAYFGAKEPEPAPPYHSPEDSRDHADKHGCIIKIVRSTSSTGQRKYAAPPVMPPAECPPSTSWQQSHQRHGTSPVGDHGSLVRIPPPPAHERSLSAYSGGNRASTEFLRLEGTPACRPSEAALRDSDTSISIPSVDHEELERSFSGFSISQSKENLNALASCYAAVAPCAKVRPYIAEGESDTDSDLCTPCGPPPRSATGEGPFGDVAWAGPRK

[26] = target: Potassium voltage-gated channel subfamily KQT member 1 (Homo sapiens) (UniProt P51787); test: KCNQ1 channel current potentiators, confirmation, orthogonal assay for KCNQ1 potentiator project, IonWorks patch clamp, KCNQ1-CHO cells (AID 493184;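 active = current rise at least 3 SD above the untreated control mean in each of two repeat wells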); settings: automated patch clamp current, at 10 µM
[27] = parental HEK293 membrane potential modulation, confirmation, counter-screen for TRPC6 modulator project, cell-based (AID 488924;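 active = membrane potential signal moves up or down beyond 5 SD from buffer-only wells, on both duplicate plates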); settings: parental HEK293, membrane potential dye fluorescence; at 10 µM
[28] = modulation of acetylcholine-evoked membrane potential, parental HEK293, confirmation, counter-screen for TRPC6 modulator project, cell-based, second counter-screen, membrane potential dye (AID 488926;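 active = membrane potential signal drops by more than 5 SD from the mean control signal, in both duplicate plates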;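 as to inhibition: plate controls were acetylcholine ECmax control wells for no effect and buffer only wells for full effect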); settings: parental HEK293, membrane potential dye fluorescence, at 10 µM, after compound, maximal acetylcholine stimulation; stronger effect = higher value
[29] = system: Transient receptor potential cation channel subfamily C member 4 (mouse); test: TRPC4 modulation by TRPC6 hit compounds, confirmation, selectivity assay for TRPC6 modulator project, cell-based, HEK293 TRPC4/mu-opioid, membrane potential dye, mouse (AID 488927;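 active = membrane potential signal moved up or down beyond 5 SD of buffer control wells, in both duplicate plates, actives on both sides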;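 also: plate controls were assay buffer wells for no effect and DAMGO maximal-effect wells for full effect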); settings: membrane potential fluorescence, at 10 µM
[30] = system: TRPC4 (transient receptor potential cation channel C4), mouse; test: TRPC4 inhibition by TRPC6 hit compounds, confirmation, selectivity assay for TRPC6 modulator project, cell-based, second screen, HEK293 TRPC4/mu-opioid, membrane potential dye (AID 488928;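 active = drop in membrane potential signal beyond 5 SD of the control wells in both duplicate plates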;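 also: TRPC4 counter screen for TRPC6 hits run under conditions tuned for TRPC6 not TRPC4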); settings: membrane potential dye fluorescence, at 10 µM, stimulated with maximal-effect DAMGO; stronger effect = higher value

CCCCCCCCCCCCn1ccc(=N)cc1
active: inhibition [1] 66% | activity change, negative = inhibition [2] -9.73% | membrane potential signal change [4] -166% | inhibition [5] 56.1%
inactive: outcome [3] | outcome [6]

Cc1ccc(-n2cc(CNC(C)Cc3cnccn3)c(-c3cccc(C)c3)n2)cc1 (centres undefined)
inactive: outcome [8] | outcome [9] | outcome [10] | outcome [11] | outcome [12] | outcome [13] | outcome [14] | outcome [15] | outcome [17] | outcome [18] | outcome [19] | outcome [20] | outcome [21] | outcome [22]
active: activation [7] 146% | activation [16] 42.5%

CC/C(=C\C=C\[C@@H]1C=C[C@@H]2CCC[C@H]2[C@@H]1C(=O)c1ccc[nH]1)[C@@H]1O[C@@H]([C@@H](C)C(=O)O)CC[C@@H]1C
active: activation [23] 499% | potentiation [24] 166% | potentiation [25] 442%
inactive: outcome [26]

CN1CCN(c2cc(N3CCNCC3)ccc2[N+](=O)[O-])CC1
inactive: outcome [6]
active: membrane potential signal change [27] -426% | inhibition [28] 102% | percent change from control (negative = decrease, positive = increase) [29] -68% | inhibition [30] 66.5% | inhibition [5] 72.5%

CCOP(=S)(OCC)c1ccc(N(C)C)cc1
inactive: outcome [23] | outcome [24] | outcome [25] | outcome [26]

CC1(C)Cc2c(C#N)c(N3CCNCC3)nc(-c3ccco3)c2CS1
active: percent change from control (negative = decrease, positive = increase) [29] -14.5% | inhibition [30] 76.5% | inhibition [5] 62.5%
inactive: outcome [27] | outcome [28] | outcome [6]

CN(C)C(CNC(=O)Cc1c(Cl)cccc1Cl)c1ccccc1 (centres undefined)
inactive: outcome [9] | outcome [10] | outcome [11] | outcome [12] | outcome [13] | outcome [14] | outcome [15] | outcome [17] | outcome [18] | outcome [19] | outcome [20] | outcome [21] | outcome [22]
active: activation [7] 148% | activation [8] 86% | activation [16] 57.5%

COc1cc(C)c(CNCCc2c[nH]c3ccccc23)cc1C
inactive: outcome [8] | outcome [9] | outcome [10] | outcome [11] | outcome [12] | outcome [13] | outcome [14] | outcome [15] | outcome [17] | outcome [19] | outcome [20] | outcome [22]
active: activation [7] 165% | activation [16] 54.5% | activation [18] 74.2% | activation [21] 12.8%
